Shown is part of a subset that was picked to be rich in hits.
B2AR arrestin ag: beta-arrestin recruitment by human beta2-adrenergic receptor ligands | P07550 | HTLA Tango cells, beta-arrestin recruitment, luciferase luminescence, 18 h | Potency, µM (doses to about 46.1 µM), usual class: activators | 44,000 tested, under 10 active;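 note: potency is the fitted concentration of half-maximal effect; 0% = DMSO and full agonism = EC100 isoproterenol or metaproterenol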
Target sequence (P07550 whole entry, looked up): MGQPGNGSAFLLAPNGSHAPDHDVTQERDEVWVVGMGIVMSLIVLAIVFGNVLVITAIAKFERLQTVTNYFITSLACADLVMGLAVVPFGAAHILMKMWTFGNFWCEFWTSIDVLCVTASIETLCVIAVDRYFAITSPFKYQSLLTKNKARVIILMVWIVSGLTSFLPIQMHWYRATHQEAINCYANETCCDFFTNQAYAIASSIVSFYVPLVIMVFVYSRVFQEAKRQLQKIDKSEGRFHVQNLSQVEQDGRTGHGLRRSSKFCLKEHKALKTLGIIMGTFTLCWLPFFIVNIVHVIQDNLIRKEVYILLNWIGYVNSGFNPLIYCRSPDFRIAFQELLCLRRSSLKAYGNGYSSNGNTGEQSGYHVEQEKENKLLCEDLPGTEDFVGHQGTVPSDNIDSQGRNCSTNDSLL
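Tango cells expressing recombinant beta2-AR and beta-arrestin were treated with compounds (up to 46 microM titration) in DMEM with 1% FBS for 18 hr at 37 degrees C. Beta-arrestin recruitment drove tTA-dependent luciferase, read by luminescence; curves were fitted and classed.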
GALK inh: inhibits human galactokinase. P51570. recombinant GALK, Kinase-Glo ATP luminescence, 1 h. Potency, µM (doses to about 57.5 µM), for inactives: at the top dose activity, negative = inhibition, actives largely listed as inhibitors. 44,000 tested, under 10 active. AID 1347072;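 note: plate controls were full GALK reaction for no effect and reaction lacking GALK for full effect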
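Human GALK (5 nM) was incubated with 35 uM ATP and 100 uM galactose in 20 mM HEPES pH 8.0 with MgCl2, NaCl, DTT and BSA for 1 h at room temperature. Remaining ATP was measured by Kinase-Glo Plus luminescence.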
NTMT1 inhibitor: NTMT1 methyltransferase inhibition. Q9BV86. NTMT1 MTase-Glo SAH luminescence, purified enzyme. Potency, µM (highest dose often 114 µM), without a hit: top-dose activity change, negative = inhibition, usual class: inhibitors. 59,000 tested, 2.5% active. AID 1645870;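 note: potency is the fitted concentration of half-maximal effect; plate controls were DMSO vehicle for no effect and no enzyme for full effect; nearly all actives have a fitted effect of over 65% in size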
Target sequence (Q9BV86 whole entry, looked up): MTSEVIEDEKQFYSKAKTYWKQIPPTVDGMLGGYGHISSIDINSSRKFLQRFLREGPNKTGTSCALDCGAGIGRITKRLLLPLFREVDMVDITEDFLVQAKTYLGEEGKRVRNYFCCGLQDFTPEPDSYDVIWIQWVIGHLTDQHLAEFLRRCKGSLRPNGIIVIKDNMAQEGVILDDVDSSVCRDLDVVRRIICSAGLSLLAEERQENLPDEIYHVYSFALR
FH mod: Identification of activators of human fumarate hydratase by quantitative high-throughput screening | Fumarate hydratase, mitochondrial (Homo sapiens), P07954 | FH coupled MDH/diaphorase resazurin fluorescence, 15 min | Potency, µM (top dose mostly 79.9 µM), inactives show at the top dose activity change, negative = inhibition, most hits filed as inhibitors | 54,000 tested, 0.22% active | AID 1347055, 2019; note: potency is the fitted concentration of half-maximal effect; % is set by controls: 0 for no effect and ±100 for the full control effect; the screen sought activators but most active calls are inhibition curves; nearly all actives have a fitted effect of over 45% in size
GALC G270D act: enhancers of human galactocerebrosidase G270D mutant activity in cells; 145M-Twi-hGALC-G270D cells, HMU-beta-Gal fluorescence, 48 h; Potency, µM (highest dose often 57.5 µM), hits mostly activators; 45,000 tested, 0.1% active; AID 1159614; note: potency is the fitted concentration of half-maximal effect; 0% is about no effect; nearly all actives have a fitted effect of over 65% in size
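qHTS, 1536-well; 145M-Twi-hGALC-G270D cells (WT line also made) in DMEM/F12 + 10% FBS; compound incubation on live cells; HMU-β-gal 0.1 mM final, pH 5.2, NaTC; carbonate stop; fluorescence increase = enhanced residual activity.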
TSG101-PTAP inh: inhibitors of HIV-1 PTAP binding to human TSG101, validation | 44,000 tested, under 10 active | Fluorescence polarization, FITC-PTAP peptide/Tsg101, 20 min | AID 1347069 | Potency, µM (doses to about 115 µM), hits mostly inhibitors; note: potency is the fitted concentration of half-maximal effect; 0% is about no effect
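FITC-labeled PTAP peptide (50 nM final) binding to Tsg101 binding domain (10 uM final) read by fluorescence polarization after 20 min at r.t. in HEPES pH 7.5 buffer. Actives by CRC class, <25 µM.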
* hit, by the source's call; i = inactive; ? = inconclusive; . = not tested or not shown; ! = not confirmed by another sample; [ ] = another dose, or the depositor's remark. Calls come from the whole dose curve; as a rule, active = well fitted curve in the direction sought with a large enough effect; inconclusive = small, poorly fitted or top-dose-only effect, or another doubt; inactive = no such curve, though single readings can be large; an effect the other way counts as inactive or inconclusive.

SMILES	B2AR arrestin ag	GALK inh	NTMT1 inhibitor	FH mod	GALC G270D act	TSG101-PTAP inh
CCc1ccc(NC(=O)c2ccc(Cn3nc(N4CCN(c5ccccc5)CC4)ccc3=O)o2)cc1	i	1.3%	?	-21.0%	i	i
CCCCOc1ccc(CC/C=C2\SC(=O)N(CCN)C2=O)cc1	.	.	50.1µM*	3.2%	.	.
CCCCNC(=O)CN1CCN(c2ncc(NC(=O)c3ccc(Cl)cc3)cc2C(=O)O)CC1	i	1.1%	39.8µM*	-30.1%	i	i
O=C(Nc1ccc(F)c(C(F)(F)F)c1)Nc1nc(-c2ccncc2)cs1	.	.	4.3%[57.5 µM]	.	.	.
COC(=O)Nc1nc2ccc(C(=O)c3ccccc3)cc2[nH]1	.	.	30.4µM*!	-6.0%[53.3 µM]	i	.
CN(C)CCCOc1ccc(-c2ccc3ncc4c(c3c2)n(C2CCOCC2)c(=O)n4C)cn1	.	.	-0.2%[57.5 µM]	.	.	.
COC(=O)c1ccc(NC(=O)CN(CCc2ccccc2)S(=O)(=O)c2ccc(OC)cc2)cc1	i	0.6%	?	-9.4%	i	i
Oc1c(I)cc(Cl)c2cccnc12	.	.	50.1µM*	19.0%[53.3 µM]	i	.
Cc1ccccc1Sc1ccc(/C=C2\SC(=S)NC2=O)cc1[N+](=O)[O-]	.	.	25.1µM*	28.2µM*	.	.
CNC(=O)c1c[nH]c2ccc(S(=O)(=O)Nc3cccc(Cl)c3C)cc2c1=O	i	1.4%	-1.8%	-10.5%	i	i
Cc1c(C(=O)N2CCOc3ccc(-c4ccc(N)nc4)cc3C2)ccc(S(C)(=O)=O)c1F	.	.	50.1µM*!	4.6%	.	.
COc1cc(Oc2ccnc3cc(OC)c(OC)cc23)ccc1NC(=O)NC(C)c1nccs1 (stereo unspecified)	.	.	79.4µM*!	0.7%	.	.
C=CCN1C[C@H](C(=O)N(CCCN(C)C)C(=O)NCC)CC2c3cccc4[nH]cc(c34)C[C@H]21 (stereo partly specified)	.	.	0.1%	.	.	.
CCCn1c(-c2ccc(F)cc2)nc2c(NCCCCN(CC)CC)nc(C)nc21	.	.	-27.9%	.	.	.
CCOc1ccc2nc(NC(=O)c3ccccc3)sc2c1	i	4.4%	?	-0.3%	i	i
Clc1ccc(Nc2nc(-c3ccccc3)c3ccccc3n2)c(Cl)c1	i	-0.7%	8.4%	-4.3%	i	i
CNC(=O)Cn1cc(-c2ccc3c(c2)C(F)CC32NC(=O)N(CC(=O)N(Cc3ccc(F)cc3)C(C)C(F)(F)F)C2=O)cn1 (stereo unspecified)	.	.	-2.6%	.	.	.
CNC(=O)c1ccc(NC(=O)c2nsc3ccccc23)cc1	i	3.7%	39.8µM*	-8.4%	i	i
Cc1cc(C(C#N)c2ccc(Cl)cc2)c(Cl)cc1NC(=O)c1cc(I)cc(I)c1O (stereo unspecified)	.	.	17.8µM*!	?	i	.
CC[C@@H]1[C@H](F)C(=O)N[C@@H]1COc1nccc2cc(C(N)=O)c(OC)cc12	.	.	4.0%	.	.	.
CCOc1ccc2nc3cc(N)ccc3c(N)c2c1	.	.	20µM*	-9.7%[53.3 µM]	i	.
Cc1c(OCC(F)(F)F)ccnc1CS(=O)c1nc2ccccc2[nH]1 (stereo unspecified)	.	.	44.7µM*!	-9.5%[53.3 µM]	i	.
Cc1ccc(Cl)cc1-n1ncc2c(Nc3cccc(C)c3C)ncnc21	i	2.6%	5.62µM*	?	i	i
C/C=C/C[C@@H](C)C(=O)[C@H]1C(=O)N[C@@H](C(C)C)C(=O)N(C)CC(=O)N(C)[C@@H](CC(C)C)C(=O)N[C@@H](C(C)C)C(=O)N(C)[C@@H](CC(C)C)C(=O)N[C@@H](C)C(=O)N[C@H](C)C(=O)N(C)[C@@H](CC(C)C)C(=O)N(C)[C@@H](CC(C)C)C(=O)N(C)[C@@H](C(C)C)C(=O)N1C	.	.	0.1%[57.5 µM]	.	.	.
Cc1nc(NC(=O)N2CCCC2C(N)=O)sc1-c1ccnc(C(C)(C)C(F)(F)F)c1 (stereo unspecified)	.	.	44.7µM*	5.1%	.	.
SMILES	B2AR arrestin ag	GALK inh	NTMT1 inhibitor	FH mod	GALC G270D act	TSG101-PTAP inh
O=C(CN1C(=O)C2(CCCC2)NCC1c1cc(F)cc(F)c1)Nc1ccc2c(c1)CC1(C2)C(=O)Nc2ncccc21 (stereo unspecified)	.	.	-4.8%[57.5 µM]	-2.5%	.	.
COc1cccc(-c2[nH]c3c(c2-c2c(-n4cccc4)n(C)c(=O)[nH]c2=O)c(=O)[nH]c(=O)n3C)c1	i	-12.5%	?	-2.0%	i	i
CN1CCN(c2nn3c(=O)c4ccccc4nc3s2)CC1	.	.	-19.1%	.	.	.
COC(=O)C1=COC(O[C@@H]2O[C@H](CO)[C@@H](O)[C@H](O)[C@H]2O)/C(=C\COC(=O)c2ccc(OC3OC(CO)C(O)C(O)C3O)c(OC)c2)C1CC(=O)OCCc1ccc(O)cc1 (stereo partly specified)	.	.	7.7%[12.6 µM]	6.3%[20.6 µM]	.	.
CN1CCC(CNc2ccc3ncc(-c4cccc(OC(F)(F)F)c4)n3n2)CC1	.	.	15.8µM*	?	.	.
COc1cccc(CNc2ccc(S(=O)(=O)Nc3nccs3)cc2)c1OC	.	.	-1.7%	.	.	.
N#Cc1c(-c2cc(C(F)(F)F)cc(C(F)(F)F)c2)no[n+]1[O-]	.	.	5.2%	.	.	.
CCOc1ccc(NC(=O)c2sc3nc4c(cc3c2N)CCCCCC4)cc1	i	2.9%	-4.1%	-4.7%	i	i
O=C(Nc1ccc(-n2cncn2)c(C(F)(F)F)c1)Nc1nnc(-c2ccncc2)s1	.	.	-17.7%[57.5 µM]	.	.	.
CCOCCCNC(=O)c1c[nH]c2ccc(S(=O)(=O)Nc3cccc(Cl)c3C)cc2c1=O	i	0.0%	89.1µM*	-24.4%	i	i
COC(=O)Nc1nc2ccc(C(=O)c3cccs3)cc2[nH]1	.	.	28.2µM*!	-14.9%[53.3 µM]	i	.
Cc1ccc(OCCn2c(CCNC(=O)Cc3cc(F)ccc3F)nc3ccccc32)cc1	.	.	-11.7%	.	.	.
CS(=O)c1ccc(-c2nc(-c3ccc(F)cc3)c(-c3ccncc3)[nH]2)cc1 (stereo unspecified)	.	.	35.5µM*	7.5%	.	.
NC(=O)C1CCN(c2nc(-c3ccc(F)cc3)cs2)CC1	.	.	79.4µM*	.	.	.
Cc1c(-c2cnccn2)ssc1=S	.	.	3.16µM*	.	.	.
